Of roughly 7,900 targets only a part is listed; those with a hit were picked by preference. About 0.6% of all pairs of compound and target were hits.

UniProt Q0VG06, sequence (Q0VG06 whole entry, looked up): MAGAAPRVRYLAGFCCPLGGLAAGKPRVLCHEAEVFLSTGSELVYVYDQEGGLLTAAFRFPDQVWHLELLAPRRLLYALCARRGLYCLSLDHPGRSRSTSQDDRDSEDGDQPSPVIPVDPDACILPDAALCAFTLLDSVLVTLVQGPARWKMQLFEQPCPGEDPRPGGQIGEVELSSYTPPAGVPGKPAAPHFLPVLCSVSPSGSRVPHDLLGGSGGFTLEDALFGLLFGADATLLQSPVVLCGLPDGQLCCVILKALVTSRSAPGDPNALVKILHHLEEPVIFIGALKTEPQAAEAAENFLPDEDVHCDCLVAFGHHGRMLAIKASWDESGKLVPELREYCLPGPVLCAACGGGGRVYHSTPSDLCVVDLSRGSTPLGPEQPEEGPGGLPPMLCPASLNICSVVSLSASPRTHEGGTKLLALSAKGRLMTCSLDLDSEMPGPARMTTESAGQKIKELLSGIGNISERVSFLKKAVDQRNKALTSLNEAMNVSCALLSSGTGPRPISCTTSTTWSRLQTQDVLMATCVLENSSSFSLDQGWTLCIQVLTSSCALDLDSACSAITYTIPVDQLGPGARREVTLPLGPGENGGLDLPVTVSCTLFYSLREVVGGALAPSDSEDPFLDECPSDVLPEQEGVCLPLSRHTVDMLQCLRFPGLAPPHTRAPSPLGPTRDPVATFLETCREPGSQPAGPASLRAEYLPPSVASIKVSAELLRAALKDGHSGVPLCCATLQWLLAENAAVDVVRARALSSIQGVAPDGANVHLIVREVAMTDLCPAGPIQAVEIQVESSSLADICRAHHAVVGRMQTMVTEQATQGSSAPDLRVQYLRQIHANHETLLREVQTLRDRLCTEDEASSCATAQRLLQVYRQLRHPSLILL
UniProt O00418, sequence (O00418 whole entry, looked up): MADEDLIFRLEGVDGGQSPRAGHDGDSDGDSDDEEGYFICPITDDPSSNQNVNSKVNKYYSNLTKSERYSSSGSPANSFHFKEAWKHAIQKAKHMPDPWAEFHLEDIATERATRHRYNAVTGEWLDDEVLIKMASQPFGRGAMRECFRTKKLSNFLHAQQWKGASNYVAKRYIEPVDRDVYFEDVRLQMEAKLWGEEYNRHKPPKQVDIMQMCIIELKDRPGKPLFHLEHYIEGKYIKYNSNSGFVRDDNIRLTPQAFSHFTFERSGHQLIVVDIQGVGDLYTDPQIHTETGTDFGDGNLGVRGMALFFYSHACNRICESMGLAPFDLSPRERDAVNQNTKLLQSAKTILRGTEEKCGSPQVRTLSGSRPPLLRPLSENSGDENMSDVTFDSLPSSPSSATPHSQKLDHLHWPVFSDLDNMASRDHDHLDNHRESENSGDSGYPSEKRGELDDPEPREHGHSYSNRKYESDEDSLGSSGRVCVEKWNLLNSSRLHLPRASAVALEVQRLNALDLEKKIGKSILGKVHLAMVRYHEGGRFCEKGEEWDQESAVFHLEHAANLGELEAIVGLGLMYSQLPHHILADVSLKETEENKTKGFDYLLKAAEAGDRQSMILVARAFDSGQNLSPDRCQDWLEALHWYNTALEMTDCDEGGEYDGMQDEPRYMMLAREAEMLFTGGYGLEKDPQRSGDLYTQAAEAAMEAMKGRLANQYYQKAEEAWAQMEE
UniProt O00148, sequence (O00148 whole entry, looked up): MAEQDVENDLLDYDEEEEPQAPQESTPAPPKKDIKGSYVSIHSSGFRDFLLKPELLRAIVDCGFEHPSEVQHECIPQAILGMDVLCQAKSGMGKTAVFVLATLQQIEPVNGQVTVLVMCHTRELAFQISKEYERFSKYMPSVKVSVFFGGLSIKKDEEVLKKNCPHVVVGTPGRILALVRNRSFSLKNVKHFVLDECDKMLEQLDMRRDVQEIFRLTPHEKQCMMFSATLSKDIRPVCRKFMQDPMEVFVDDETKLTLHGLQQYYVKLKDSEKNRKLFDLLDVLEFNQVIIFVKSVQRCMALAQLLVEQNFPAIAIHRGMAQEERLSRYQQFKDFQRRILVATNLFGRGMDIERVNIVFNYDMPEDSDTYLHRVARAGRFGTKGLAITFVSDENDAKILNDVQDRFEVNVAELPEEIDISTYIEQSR
UniProt P24534, sequence (P24534 whole entry, looked up): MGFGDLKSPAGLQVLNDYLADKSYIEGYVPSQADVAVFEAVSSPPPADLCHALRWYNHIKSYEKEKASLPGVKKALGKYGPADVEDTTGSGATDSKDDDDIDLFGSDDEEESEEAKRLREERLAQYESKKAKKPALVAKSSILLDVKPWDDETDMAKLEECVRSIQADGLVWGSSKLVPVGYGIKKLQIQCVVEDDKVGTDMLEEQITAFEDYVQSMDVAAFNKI
UniProt Q15075, sequence (Q15075 whole entry, looked up): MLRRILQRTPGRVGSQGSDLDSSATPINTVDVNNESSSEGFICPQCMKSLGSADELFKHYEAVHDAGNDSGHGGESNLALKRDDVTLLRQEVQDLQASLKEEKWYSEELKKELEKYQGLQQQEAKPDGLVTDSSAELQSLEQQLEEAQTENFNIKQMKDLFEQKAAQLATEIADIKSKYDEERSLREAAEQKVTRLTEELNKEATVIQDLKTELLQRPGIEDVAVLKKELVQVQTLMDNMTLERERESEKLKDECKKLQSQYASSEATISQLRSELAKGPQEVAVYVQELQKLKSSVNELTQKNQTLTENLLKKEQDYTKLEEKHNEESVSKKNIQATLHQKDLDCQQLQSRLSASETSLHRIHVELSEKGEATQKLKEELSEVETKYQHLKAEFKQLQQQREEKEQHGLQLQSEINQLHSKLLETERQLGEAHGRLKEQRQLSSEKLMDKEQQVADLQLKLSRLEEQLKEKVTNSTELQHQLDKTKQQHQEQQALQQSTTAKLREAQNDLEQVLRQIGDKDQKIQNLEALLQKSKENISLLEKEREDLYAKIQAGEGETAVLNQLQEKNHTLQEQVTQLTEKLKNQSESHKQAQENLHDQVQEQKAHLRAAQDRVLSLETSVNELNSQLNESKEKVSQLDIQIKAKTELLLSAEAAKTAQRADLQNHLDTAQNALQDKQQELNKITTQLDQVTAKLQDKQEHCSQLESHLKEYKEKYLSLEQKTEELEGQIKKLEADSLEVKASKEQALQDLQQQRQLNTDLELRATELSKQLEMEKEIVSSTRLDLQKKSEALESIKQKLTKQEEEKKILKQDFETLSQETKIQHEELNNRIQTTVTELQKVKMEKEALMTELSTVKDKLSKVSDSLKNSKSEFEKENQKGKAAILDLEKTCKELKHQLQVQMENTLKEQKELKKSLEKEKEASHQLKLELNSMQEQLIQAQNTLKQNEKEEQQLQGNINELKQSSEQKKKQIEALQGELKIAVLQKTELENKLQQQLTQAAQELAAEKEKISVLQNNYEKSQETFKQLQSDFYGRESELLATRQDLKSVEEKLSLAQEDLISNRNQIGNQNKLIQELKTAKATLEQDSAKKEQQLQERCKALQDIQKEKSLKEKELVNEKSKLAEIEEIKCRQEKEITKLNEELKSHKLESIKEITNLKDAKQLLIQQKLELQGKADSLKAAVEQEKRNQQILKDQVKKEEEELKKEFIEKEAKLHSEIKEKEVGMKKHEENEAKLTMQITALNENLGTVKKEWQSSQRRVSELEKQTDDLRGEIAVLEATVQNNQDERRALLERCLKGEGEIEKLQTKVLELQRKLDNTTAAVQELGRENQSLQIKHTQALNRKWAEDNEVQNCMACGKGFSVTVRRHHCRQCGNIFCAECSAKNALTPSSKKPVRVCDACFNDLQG
UniProt Q96DF8, sequence (Q96DF8 whole entry, looked up): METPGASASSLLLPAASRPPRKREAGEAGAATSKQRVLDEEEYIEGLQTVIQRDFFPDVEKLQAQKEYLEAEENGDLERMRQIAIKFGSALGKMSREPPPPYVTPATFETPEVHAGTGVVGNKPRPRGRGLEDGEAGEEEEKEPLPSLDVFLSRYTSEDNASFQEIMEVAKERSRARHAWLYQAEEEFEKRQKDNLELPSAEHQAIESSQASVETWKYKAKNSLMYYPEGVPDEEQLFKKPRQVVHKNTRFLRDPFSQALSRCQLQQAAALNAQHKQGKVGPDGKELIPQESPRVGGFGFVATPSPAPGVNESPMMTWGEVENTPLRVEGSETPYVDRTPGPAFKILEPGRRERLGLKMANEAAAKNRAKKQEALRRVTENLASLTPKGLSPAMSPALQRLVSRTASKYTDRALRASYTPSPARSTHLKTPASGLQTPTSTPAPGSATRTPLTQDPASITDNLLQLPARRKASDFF
UniProt Q96E09, sequence (Q96E09 whole entry, looked up): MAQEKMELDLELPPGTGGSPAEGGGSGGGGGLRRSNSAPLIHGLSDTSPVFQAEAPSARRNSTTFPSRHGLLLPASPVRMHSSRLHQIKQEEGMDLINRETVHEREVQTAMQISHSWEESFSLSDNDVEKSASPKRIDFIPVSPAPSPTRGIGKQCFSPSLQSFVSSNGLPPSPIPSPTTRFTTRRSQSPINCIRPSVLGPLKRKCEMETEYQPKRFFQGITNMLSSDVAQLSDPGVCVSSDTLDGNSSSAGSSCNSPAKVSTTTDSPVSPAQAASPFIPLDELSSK
UniProt O60573, sequence (O60573 whole entry, looked up): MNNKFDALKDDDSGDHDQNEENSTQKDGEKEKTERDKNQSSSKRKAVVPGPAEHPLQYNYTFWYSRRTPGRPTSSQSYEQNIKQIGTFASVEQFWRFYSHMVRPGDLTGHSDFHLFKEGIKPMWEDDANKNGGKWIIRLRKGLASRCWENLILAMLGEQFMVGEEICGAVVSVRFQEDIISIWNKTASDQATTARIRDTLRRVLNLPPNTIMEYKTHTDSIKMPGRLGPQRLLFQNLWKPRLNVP
UniProt Q9H2P9, sequence (Q9H2P9 whole entry, looked up): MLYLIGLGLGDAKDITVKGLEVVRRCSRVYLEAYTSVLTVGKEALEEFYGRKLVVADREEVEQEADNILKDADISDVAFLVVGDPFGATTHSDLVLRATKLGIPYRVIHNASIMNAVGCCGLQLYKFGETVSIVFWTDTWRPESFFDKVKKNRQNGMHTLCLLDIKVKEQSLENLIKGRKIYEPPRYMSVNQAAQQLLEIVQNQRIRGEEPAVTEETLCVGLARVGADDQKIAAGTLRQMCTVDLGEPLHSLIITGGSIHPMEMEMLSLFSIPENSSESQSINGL

Compound in this experiment: c1cn2cc(-c3ccc4cn[nH]c4c3)nc(Nc3ccc(N4CCOCC4)cc3)c2n1 [entospletinib]
Briefly: log2 fold change, soluble protein after heating vs DMSO (PISA); higher = thermal stabilisation; K562 cells, 10 uM, 30 min; active = over 0.2 and 3.5 SD of the protein, either way, in both replicates (recomputed). The method, boiled down:
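Quantification of soluble protein used TMTpro 16plex LC-MS/MS, with channel sums equalised. Samples were the supernatant after 21,000xg for 90 min of pooled aliquots from K562 cells (2×10^6 cells/mL) treated with 10 μM compound for 30 min, heated for 3 min over 48°C-58°C, and extracted in PBS with 0.5% NP-40 at 4°C. Values, from duplicates, describe thermal stability against control samples on a log2 fold-change scale.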
Consider EIF4E2 (UniProt O60573), for which the log2 fold change is -0.107 (inactive).

Consider EXOC7 (UniProt Q9UPT5), for which the log2 fold change is -0.106 (inactive).

For DHX16 (UniProt O60231), the log2 fold change is 0.01 (inactive).

EXOC4 (UniProt Q96A65): the log2 fold change was -0.067 (inactive). The result for DIP2A (UniProt Q14689) reads -0.128 (inactive); that for EXOC5 (UniProt O00471), 0.002 (inactive); that for DHX40 (UniProt Q8IX18), -0.055 (inactive). As to DCAF16 (UniProt Q9NXF7), the log2 fold change is 0 (inactive). For F5 (UniProt P12259) the value was 0.133 (inactive). The result for DDX39A (UniProt O00148) reads 0.022 (inactive).

Turning to DDB1 (UniProt Q16531), the log2 fold change was 0.001 (inactive).

Regarding DYNC1I2 isoform 5 (UniProt Q13409), the log2 fold change is 0.038 (inactive). Turning to ESYT1 isoform 2 (UniProt Q9BSJ8), the log2 fold change was 0.003 (inactive). Turning to DPH5 isoform 5 (UniProt Q9H2P9), the log2 fold change is -0.045 (inactive).

Consider FAM122A (UniProt Q96E09), for which the log2 fold change was -0.012 (inactive). For DHRS1 (UniProt Q96LJ7) the value was -0.613 (inactive); for DNAH10 (UniProt Q8IVF4), -0.132 (inactive); for ESS2 (UniProt Q96DF8), 0.118 (inactive). Regarding EEA1 (UniProt Q15075), the log2 fold change was -0.005 (inactive). The result for EXOC1 (UniProt Q9NV70) reads -0.035 (inactive). The result for DNAJB12 (UniProt Q9NXW2) reads 0.01 (inactive); that for DYRK1A isoform 2 (UniProt Q13627), 0.003 (inactive); that for EEF1B2 (UniProt P24534), 0.038 (inactive). For CTNNB1 (UniProt P35222) the value was -0.212 (inactive). For ELF1 (UniProt P32519), the log2 fold change was -0.082 (inactive).

As to DBR1 (UniProt Q9UK59), the log2 fold change is 0 (inactive). DHFR (UniProt P00374): the log2 fold change is 0.013 (inactive).

In the case of EDRF1 (UniProt Q3B7T1), the log2 fold change is -0.036 (inactive). For EEF2K (UniProt O00418) the value was 0.09 (inactive); for ENTPD7 (UniProt Q9NQZ7), 0.096 (inactive); for FAM160B1 (UniProt Q5W0V3), 0.008 (inactive). On to FAAP100 (UniProt Q0VG06), for which the log2 fold change was 0.003 (inactive). The result for EED, A0A5F9ZI63 reads 0.037 (inactive). The result for EIF4G3 isoform 3 (UniProt O43432) reads 0.118 (inactive).

The values above are taken from the supplement of paper PMC10849652.
